Compound activity deposited in PubChem by several laboratories.
MRP-1 activ – activators of MRP-1. 140,000 compounds, 0.61% hits. viability increase, % at 10 µM. H69AR cells + doxorubicin, viability rescue, CellTiter-Glo. AID 799;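 active means viability gain under doxorubicin at or above a set limit, the compound median plus 3 SD, cut at about 4.7% in these data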;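 further: MRP-1 overexpressing cells given doxorubicin 25 µM after compound pretreatment; 18-22 h compound pretreatment then 72 h with doxorubicin before readout; 0% = doxorubicin-only wells and 100% = vehicle-treated cells without doxorubicin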
CD11b adhes enh – increases human CD11b/CD18 adhesion to fibrinogen; K562 CD11b/CD18 adhesion to fibrinogen, ATPlite luminescence; 93,000 compounds, 0.07% hits; P05107+P11215; activation, % at 10 µM;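 active means 10 µM primary screen giving 50% or more activity, confirmed by 40% or more on retest at that dose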
Pyk2 oligo antag – Pyk2 (human) oligomerization antagonism. Q14289. Q293 cells, Pyk2 FERM NanoBiT luminescence; hits give low values. z-score (the deposit names both 25 µM and 10 µM). 99,000 compounds, 0.83% hits. AID 1347419;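 active means Z-score of -3 or lower, scaled per plate to the spread of control and sample wells; inactive means z-score above -3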;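 further: negative z-score means lost luminescence so less FERM oligomerization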
CD11b adhes inh – blocks human CD11b/CD18 adhesion to fibrinogen; K562 CD11b/CD18 adhesion to fibrinogen, ATPlite luminescence; Mn2+ added to activate the integrin; inhibition, % at 10 µM; 93,000 compounds, 0.54% hits; AID 1497;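 active means primary inhibition of 50% or more at 10 µM, then 40% or more on retest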
MRP resist rev – reverses drug resistance mediated by MRP; AID 602; H69AR cells + 2 uM doxorubicin, CellTiter-Glo, 72 h; 85,000 compounds, 0.04% hits; differential viability (reversal), % at 10 µM;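 active means viability drop by adding the cancer drug above about 55%, with treated viability meeting a 40% cutoff, limit read from the data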;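 further: viability without doxorubicin minus viability with 2 µM doxorubicin for each compound; larger differential means the compound sensitizes cells more to doxorubicin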
Cav3 T inh – human Cav3.2 channel inhibition, primary screen | O95180 | Cav3.2-expressing cells, Fluo-4 calcium fluorescence FDSS; hits give low values | B-score at 10 µM | 100,000 compounds, 4% hits;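 active means single-dose well whose peak fluorescence ratio is a statistical outlier from its plate by either plate-standardised score or position-corrected B-score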
Target sequence (O95180 whole entry, looked up): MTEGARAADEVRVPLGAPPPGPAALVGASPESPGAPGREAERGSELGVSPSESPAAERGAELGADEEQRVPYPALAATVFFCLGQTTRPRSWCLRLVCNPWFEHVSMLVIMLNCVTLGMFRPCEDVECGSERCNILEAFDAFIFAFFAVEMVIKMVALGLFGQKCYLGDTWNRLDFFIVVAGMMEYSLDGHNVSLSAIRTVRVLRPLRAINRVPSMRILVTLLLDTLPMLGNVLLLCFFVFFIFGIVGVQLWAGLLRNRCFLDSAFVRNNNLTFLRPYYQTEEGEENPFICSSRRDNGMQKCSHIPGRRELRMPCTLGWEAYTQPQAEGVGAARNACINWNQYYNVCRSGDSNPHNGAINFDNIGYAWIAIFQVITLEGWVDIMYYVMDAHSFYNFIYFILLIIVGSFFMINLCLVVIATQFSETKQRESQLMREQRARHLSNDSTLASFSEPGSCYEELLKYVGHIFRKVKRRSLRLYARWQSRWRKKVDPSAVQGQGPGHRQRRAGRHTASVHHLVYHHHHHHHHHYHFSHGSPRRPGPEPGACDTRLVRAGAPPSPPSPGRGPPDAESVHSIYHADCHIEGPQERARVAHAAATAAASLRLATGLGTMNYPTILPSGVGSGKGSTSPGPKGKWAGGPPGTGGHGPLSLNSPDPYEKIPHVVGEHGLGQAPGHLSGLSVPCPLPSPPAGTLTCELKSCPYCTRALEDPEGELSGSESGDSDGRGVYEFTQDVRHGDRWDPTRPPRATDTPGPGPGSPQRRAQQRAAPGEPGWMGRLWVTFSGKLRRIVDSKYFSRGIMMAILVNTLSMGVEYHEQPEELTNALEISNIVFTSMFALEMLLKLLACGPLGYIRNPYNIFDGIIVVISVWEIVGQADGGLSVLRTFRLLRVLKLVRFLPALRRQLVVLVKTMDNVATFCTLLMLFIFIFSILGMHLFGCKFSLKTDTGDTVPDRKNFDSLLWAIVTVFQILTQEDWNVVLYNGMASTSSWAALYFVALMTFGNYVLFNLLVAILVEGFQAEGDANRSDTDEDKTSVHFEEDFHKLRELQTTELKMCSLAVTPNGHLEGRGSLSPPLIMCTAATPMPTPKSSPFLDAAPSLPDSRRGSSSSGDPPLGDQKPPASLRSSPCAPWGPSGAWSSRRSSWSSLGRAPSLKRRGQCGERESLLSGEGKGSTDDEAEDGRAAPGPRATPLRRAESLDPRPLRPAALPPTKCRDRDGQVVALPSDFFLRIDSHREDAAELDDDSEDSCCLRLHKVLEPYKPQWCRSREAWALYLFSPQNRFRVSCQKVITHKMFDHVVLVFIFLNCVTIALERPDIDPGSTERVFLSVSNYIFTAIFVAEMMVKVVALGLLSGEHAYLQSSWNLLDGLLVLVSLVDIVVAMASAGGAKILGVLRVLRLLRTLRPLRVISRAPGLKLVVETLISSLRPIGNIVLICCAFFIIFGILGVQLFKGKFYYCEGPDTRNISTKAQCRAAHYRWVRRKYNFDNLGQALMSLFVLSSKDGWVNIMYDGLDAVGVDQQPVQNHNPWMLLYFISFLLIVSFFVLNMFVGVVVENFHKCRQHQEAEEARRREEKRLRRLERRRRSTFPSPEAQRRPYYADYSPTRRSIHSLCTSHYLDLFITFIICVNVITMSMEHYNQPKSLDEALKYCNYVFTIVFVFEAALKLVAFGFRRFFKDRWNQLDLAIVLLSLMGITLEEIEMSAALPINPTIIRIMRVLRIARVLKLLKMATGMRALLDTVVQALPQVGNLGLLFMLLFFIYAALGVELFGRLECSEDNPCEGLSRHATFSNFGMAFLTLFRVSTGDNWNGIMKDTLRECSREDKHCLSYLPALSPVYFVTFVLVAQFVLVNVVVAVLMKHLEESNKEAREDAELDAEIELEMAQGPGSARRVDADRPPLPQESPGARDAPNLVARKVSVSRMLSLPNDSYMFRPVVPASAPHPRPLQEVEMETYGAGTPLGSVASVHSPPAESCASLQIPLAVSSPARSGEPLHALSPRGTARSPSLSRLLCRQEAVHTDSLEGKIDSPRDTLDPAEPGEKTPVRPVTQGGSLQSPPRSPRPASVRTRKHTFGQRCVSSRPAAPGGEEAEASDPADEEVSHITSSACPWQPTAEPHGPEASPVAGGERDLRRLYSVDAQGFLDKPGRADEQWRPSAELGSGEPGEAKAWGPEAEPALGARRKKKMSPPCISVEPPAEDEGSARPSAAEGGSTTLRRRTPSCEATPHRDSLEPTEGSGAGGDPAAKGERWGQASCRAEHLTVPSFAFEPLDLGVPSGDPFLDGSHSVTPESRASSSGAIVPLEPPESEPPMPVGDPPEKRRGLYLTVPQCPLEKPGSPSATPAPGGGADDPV
The depositor's hits bear a star. Shown are actives, neighbours in structure and some others; about 4.1% of the full set was active somewhere.

How did CN(Cc1ccccc1)C(=S)NC(=O)c1ccc(-c2ccccc2)cc1 do in these assays?
MRP-1 activ: 2.1; CD11b adhes enh: 2.6; CD11b adhes inh: 6.2

Results for C=CCN1/C(=C(\C#N)C2=NS(=O)(=O)c3ccccc32)N(C)c2ccccc21 ?
MRP-1 activ: -0.7; CD11b adhes enh: -0.2; Pyk2 oligo antag: 0.09; CD11b adhes inh: 3.2; Cav3 T inh: 0.499

Results for CCOC(=O)c1sc(NC(=O)c2ccc(S(=O)(=O)N(CC)CC)cc2)nc1C ?
MRP-1 activ: -0.1; CD11b adhes enh: 4.7; Pyk2 oligo antag: 1.04; CD11b adhes inh: -4.1; Cav3 T inh: 0.728

Results for CCCCC1(C)Nc2ccccc2-c2nc3ccccc3n21 (stereo unspecified) ?
MRP-1 activ: 1.9; CD11b adhes enh: 5.5; Pyk2 oligo antag: 0.05; CD11b adhes inh: 9.8; MRP resist rev: -20.6; Cav3 T inh: -4.9*

What do the screens show for `Cc1ccc2[nH]c(C(=O)O)c(NC(=O)CN3CCN(c4cccc(C)c4C)CC3)c2c1`?
MRP-1 activ: -1.9; CD11b adhes enh: -4.0; Pyk2 oligo antag: -0.3; CD11b adhes inh: 0.2; MRP resist rev: -10.9; Cav3 T inh: -4.95*

How did CCn1c(-c2ccccc2Cl)nn(CC(=O)Nc2cc(Cl)ccc2Cl)c1=S do in these assays?
MRP-1 activ: -1.9; Pyk2 oligo antag: -0.71; Cav3 T inh: -4.8*

What do the screens show for `CC1CCN(S(=O)(=O)c2ccc3ncn(CC(=O)N(C)Cc4ccccc4)c(=O)c3c2)CC1`?
MRP-1 activ: -5.9; Pyk2 oligo antag: 0.16; MRP resist rev: 11.4; Cav3 T inh: -4.64*

How did Cc1cccc(-n2c(CNC(=O)c3ccc(S(=O)(=O)N4CCCC4)cc3)n[nH]c2=S)c1 do in these assays?
MRP-1 activ: 0.9; CD11b adhes enh: -3.0; Pyk2 oligo antag: 1.94; CD11b adhes inh: -9.7; MRP resist rev: -5.0; Cav3 T inh: 0.241

Results for CC(C)c1cc(=O)oc2c3c4c(cc12)CCCN4CCC3 ?
MRP-1 activ: -3.0; CD11b adhes enh: -1.1; Pyk2 oligo antag: 2.47; CD11b adhes inh: -8.1; MRP resist rev: -3.3; Cav3 T inh: -3.95*

What do the screens show for `CC(=O)Nc1ccc(NC(=O)COC(=O)c2c(C)nn(-c3ccccc3)c2C)cc1`?
MRP-1 activ: -4.0

How did FC(F)(F)c1cc(-c2ccc(Cl)cc2)nc(NCc2cccnc2)n1 do in these assays?
MRP-1 activ: -1.1; CD11b adhes enh: -3.2; Pyk2 oligo antag: -3.02*; CD11b adhes inh: 1.7; MRP resist rev: -20.6; Cav3 T inh: 0.707

How did CC(C)c1ccc(Oc2cccc(C(=O)/C(C#N)=C/N(C)C)c2)cc1 do in these assays?
MRP-1 activ: -1.1; CD11b adhes enh: -0.2; Pyk2 oligo antag: -1.32; CD11b adhes inh: 40.0; MRP resist rev: 18.3; Cav3 T inh: -2.36

What do the screens show for `c1ccc(-c2nnc(SCc3nc4ccccc4[nH]3)n2Cc2ccco2)cc1`?
MRP-1 activ: -0.6; CD11b adhes enh: 2.3; Pyk2 oligo antag: 0.17; CD11b adhes inh: 1.1; MRP resist rev: -2.5; Cav3 T inh: 0.541

Results for O=C(Nc1ccc(N2CCOCC2)cc1)C1CC1 ?
MRP-1 activ: -1.5; CD11b adhes enh: 2.3; Pyk2 oligo antag: 1.2; CD11b adhes inh: -27.0; MRP resist rev: 4.2; Cav3 T inh: 0.158

What do the screens show for `COc1ccc(CCNC(=O)C2CCCN(S(=O)(=O)c3cccc4nonc34)C2)cc1OC` (stereo unspecified)?
MRP-1 activ: -1.4; CD11b adhes enh: 4.1; Pyk2 oligo antag: -0.6; CD11b adhes inh: 0.0; MRP resist rev: 6.0

What do the screens show for `Cc1cccc(CSc2nc3sc(C)c(C)c3c(=O)n2Cc2ccco2)c1`?
MRP-1 activ: 0.7; CD11b adhes enh: -3.6; Pyk2 oligo antag: 1.32; CD11b adhes inh: -2.4; MRP resist rev: 6.4; Cav3 T inh: -4.16*

How did Cn1c(=O)c2c3c(sc2n2c(SCC(N)=O)nnc12)CC(C(C)(C)C)CC3 (stereo unspecified) do in these assays?
MRP-1 activ: -4.2; CD11b adhes enh: 2.0; Pyk2 oligo antag: -0.05; CD11b adhes inh: 29.9; MRP resist rev: 14.8; Cav3 T inh: 4.19*

What do the screens show for `COc1ccc(C(=O)/C=C2/c3ccccc3CC(C)(C)N2C)cc1`?
MRP-1 activ: -1.1; Pyk2 oligo antag: 0.79

How did Cc1cc(C)nc(NS(=O)(=O)c2ccc(NC(=O)NC3CCCCC3)cc2)n1 do in these assays?
MRP-1 activ: -0.2; CD11b adhes enh: 0.2; Pyk2 oligo antag: 1.47; CD11b adhes inh: -32.1; MRP resist rev: 5.8; Cav3 T inh: -0.00533

What do the screens show for `COCCOC(=O)c1c(C)oc2ccc(OCC=C(C)C)cc12`?
MRP-1 activ: 0.4; CD11b adhes enh: -0.2; Pyk2 oligo antag: 0.97; CD11b adhes inh: 22.7; Cav3 T inh: -1.09

What do the screens show for `Cc1cc(Br)ccc1NC(=O)CNC(=O)CN(C)Cc1nc2ccccc2c(=O)[nH]1`?
MRP-1 activ: 4.9*; CD11b adhes enh: -0.4; Pyk2 oligo antag: 0.17; CD11b adhes inh: 4.0; MRP resist rev: -18.6; Cav3 T inh: -0.0943

What do the screens show for `C/C(Cl)=C\Cn1c(N2CCCC2)nc2c1c(=O)[nH]c(=O)n2C`?
MRP-1 activ: -0.8; CD11b adhes enh: 6.2; Pyk2 oligo antag: -0.41; CD11b adhes inh: -5.4; MRP resist rev: 35.5; Cav3 T inh: 3.49*

Results for Clc1cccc(CSc2nnc(-c3sccc3-n3cccc3)o2)c1 ?
MRP-1 activ: 3.4; Pyk2 oligo antag: -3.18*; Cav3 T inh: -2.52

How did C=CCn1c(SCC(=O)Nc2ccc3c(c2)OCO3)nnc1-c1ccccc1 do in these assays?
MRP-1 activ: -0.4; CD11b adhes enh: -6.9; Pyk2 oligo antag: -0.33; CD11b adhes inh: 4.5; MRP resist rev: 12.3; Cav3 T inh: 0.429

What do the screens show for `Cc1ccccc1NC(=O)c1ccc(CN2CCC(Cc3ccccc3)CC2)cc1`?
MRP-1 activ: -5.4; Pyk2 oligo antag: 0.53; Cav3 T inh: -7.07*

Results for O=C(CCn1c(=O)[nH]c2ccsc2c1=O)NCCc1ccc(Cl)cc1 ?
MRP-1 activ: 1.1; CD11b adhes enh: -3.8; Pyk2 oligo antag: -0.3; CD11b adhes inh: -23.7; Cav3 T inh: -0.737

What do the screens show for `Cc1[nH]nc2c1C(c1ccc(F)cc1)C(C#N)=C(N)O2` (stereo unspecified)?
MRP-1 activ: 1.5; CD11b adhes enh: -1.6; Pyk2 oligo antag: -0.65; CD11b adhes inh: -0.1; MRP resist rev: 9.1; Cav3 T inh: 0.0426

How did C=CCOc1c(CNc2ccc(C(=O)O)cc2)cccc1OCC do in these assays?
MRP-1 activ: 6.7*; Pyk2 oligo antag: 0.32; Cav3 T inh: 0.00933

How did O=C1CN(C(=O)COC(=O)c2cccc(OCc3ccccc3)c2)c2ccccc2N1 do in these assays?
MRP-1 activ: -1.0; CD11b adhes enh: 7.8; CD11b adhes inh: -5.6

How did COC(=O)c1ccccc1NC(=O)CN(CCc1ccccc1)S(C)(=O)=O do in these assays?
MRP-1 activ: -3.5; CD11b adhes enh: -2.3; Pyk2 oligo antag: 0.03; CD11b adhes inh: -13.0; MRP resist rev: 8.3; Cav3 T inh: -0.844
